Coupling enz = counter-screen for Giardia aldolase inhibitors: coupling enzyme system; coupling enzyme system counterscreen, AmpLite Red fluorescence; activity change, negative = inhibition, % at 58.2 µM, hits read low; 290,000 compounds, 0.67% hits; AID 2472; in the data active means activity change below about -30%
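Compounds tested against the coupling enzymes alone at 57.5 uM final; readout was AmpLite Red fluorescence (525/598 nm) after 20 min at RT.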
G9a block = G9a (human) methyltransferase inhibition; Potency, µM (highest dose often 102 µM), for inactives: at the highest dose activity, negative = inhibition, hits mostly inhibitors; 350,000 compounds, 8.8% hits; G9a H3K9 monomethylation, AlphaScreen, 2 h; Q96KQ7; further: potency means the concentration at half of the fitted maximal effect; nearly all actives have a fitted effect of over 75% in size
Target sequence (Q96KQ7 913-1193 limits assumed): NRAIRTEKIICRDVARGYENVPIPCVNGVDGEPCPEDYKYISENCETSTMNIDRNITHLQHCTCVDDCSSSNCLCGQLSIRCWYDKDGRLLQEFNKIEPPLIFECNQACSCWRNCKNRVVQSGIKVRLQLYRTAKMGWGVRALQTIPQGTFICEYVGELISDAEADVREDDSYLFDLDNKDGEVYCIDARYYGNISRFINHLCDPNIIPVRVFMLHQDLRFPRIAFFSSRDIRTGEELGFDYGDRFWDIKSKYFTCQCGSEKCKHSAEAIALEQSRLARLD
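Methyltransferase reactions run at room temperature for 2 h (20 nM enzyme, 500 nM biotin-H3K9 peptide, 20 uM SAM) after a 15 min compound preincubation; product detected by AlphaScreen beads and anti-H3K9me1 antibody.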
Sfp PPTase inh = Sfp phosphopantetheinyl transferase inhibition. Biochemical Sfp PPTase activity, qHTS. Potency, µM, for the others: largest response in the series, negative = inhibition, actives largely listed as inhibitors. 310,000 compounds, 3.5% hits. Q9F4F7;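 further: the enzyme is Sfp with the accession as filed and its product quenches rhodamine fluorescence; potency means the concentration at half of the fitted maximal effect; 0% = enzyme reaction without inhibitor and -100% = no enzyme wells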
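Reaction rates are the 30-min fluorescence difference (ex 525, em 598 nm) in wells containing 15 nM Sfp, 5 uM rhodamine-CoA and 12.5 uM BHQ-2-YbbR at pH 7.6 with 10 mM MgCl2.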
Tau ThT inhib = tau fibrillization inhibition (ThT binding) | P10636 | recombinant tau K18 P301L, heparin-induced fibrillization, ThT fluorescence | Potency, µM (highest dose often 57.4 µM), inactives show at the top dose activity, negative = inhibition, hits mostly inhibitors | 270,000 compounds, 2.1% hits | AID 1460; further: potency means the concentration at half of the fitted maximal effect; nearly all actives have a fitted effect of over 55% in size
Target sequence (P10636 561-689 P618L limits assumed): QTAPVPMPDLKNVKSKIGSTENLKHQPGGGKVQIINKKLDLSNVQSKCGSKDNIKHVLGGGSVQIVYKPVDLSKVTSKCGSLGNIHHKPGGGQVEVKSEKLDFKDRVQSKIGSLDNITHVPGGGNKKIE
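Aggregation was driven by heparin (20 uM final) acting on recombinant tau […] bearing P301L in 100 mM sodium acetate pH 7; fibrils were detected with Thioflavin T.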
Tau FP inhib = blocks human tau fibril formation measured by polarization; P10636; AID 1468; K18 P301L tau heparin fibrillization, Alexa594 FP, 6 h; 280,000 compounds, 0.39% hits; Potency, µM (top dose mostly 57.7 µM), inactives show at the top dose activity, negative = inhibition, most hits filed as inhibitors; further: potency means the concentration at half of the fitted maximal effect; nearly all actives have a fitted effect of over 55% in size
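Heparin (20 uM) drove fibril formation of recombinant tau K18 P301L, 15 uM unlabeled with 0.24 uM Alexa 594 label, for 6 hr at 37 C in 100 mM sodium acetate pH 7. Fluorescence polarization (555/632 nm) read 1 hr after 30 uM ThT.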
Tau fluor cs = counter-screen for tau fibril formation inhibitors; tau K18 P301L Alexa594 fluorescence, heparin fibrillization; Potency, µM (titrated, usually from 57.7 µM), without a hit: top-dose activity change, negative = decrease; 280,000 compounds, 0.93% hits; further: potency means the concentration at half of the fitted maximal effect; nearly all actives have a fitted effect of over 55% in size
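Human tau K18 P301L (15 uM unlabeled, 0.24 uM Alexa 594-labeled) in 100 mM sodium acetate pH 7 with 20 uM heparin, 6 hr at 37 C. ThT 30 uM added, 1 hr ambient; Alexa 594 FP and total fluorescence read at 555/632 nm.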
* = called active by the depositor; ? = inconclusive; / = not tested or not shown; ! = not confirmed by another sample; [ ] = remark or other dose. Hits are enriched below; roughly 11% of the tested compounds scored in any of these assays. Unless noted, the call rests on the fitted dose curve; in most records, active means well fitted curve in the direction sought with a large enough effect; inconclusive means small, poorly fitted or top-dose-only effect, or another doubt; inactive means no such curve, though single readings can be large; an effect the other way counts as inactive or inconclusive. Unless noted, on the % scale 0 is the no-effect control and ±100 the full control effect.

SMILES	Coupling enz	G9a block	Sfp PPTase inh	Tau ThT inhib	Tau FP inhib	Tau fluor cs
COc1ccc(NC(=O)CCCS(=O)(=O)c2nc(-c3ccc(OC)c(OC)c3)cc(C(F)(F)F)n2)cc1OC	/	15.8µM*	/	-9.6%	-1.4%	-14.6%
O=C(COC(=O)c1cnccn1)Nc1ncc(Cl)cc1Cl	/	28.2µM*	/	/	/	/
CC(=O)c1ccc(-n2c(CCC(=O)O)ccc2-c2ccc(Cl)cc2)cc1	14.8	39.8µM*	2.0%	/	/	/
O=C(O)/C=C/c1cn(-c2ccccc2)nc1-c1ccc(-c2ccc([N+](=O)[O-])cc2)o1	3.6	50.1µM*	25.1µM*	1.12µM*	-1.2%	?
COc1ccc(-c2c(C)nn(-c3ccccc3)c2N)cc1	1.6	-12.9%[59 µM]	13.2%	-26.0%	-1.1%	-18.6%
COc1ccc(C(=S)N2CCOCC2)cc1OC(=O)c1cc([N+](=O)[O-])c(C)c([N+](=O)[O-])c1	-2.3	?	-12.6%	?	-1.1%	-28.8%
COc1ccc(-c2cn3nc(N4CCCC(C(=O)Nc5cc(C)ccc5C)C4)sc3n2)cc1 (centres undefined)	/	?	/	?	8.7%	-21.5%
Cc1c2c(nc3ccccc13)OCC2	0.3	79.4µM*	-24.1%	-17.9%	6.5%	-14.7%
O=C1NC(=O)C(c2ccccc2[N+](=O)[O-])=C1Nc1ccc(O)c(Cl)c1	-6.4	1.5µM*	56.2µM*!	7.94µM*	?	?
CCN(c1ccccc1)S(=O)(=O)c1ccc(C(=O)N(CCN(C)C)c2nc3c(F)cc(F)cc3s2)cc1	-3.7	44.7µM*	3.4%	/	/	/
Cc1cccc(N(C)S(=O)(=O)c2c(C)noc2C)c1	-2.6	20.5%	7.1%	/	/	/
Cn1c(CNc2ccccc2O)nc2ccccc21	-9.2	3.55µM*	44.7µM*	?	-2.8%	?
O=C(Nc1ccc2ccccc2c1)[C@@H]1C[C@H]1[C@@H](NP(=O)(c1ccccc1)c1ccccc1)c1ccccc1	-8.5	50.1µM*	17.9%	8.0%	-5.8%	8.8%
COc1ccc(N2CCN(c3ncnc4onc(C)c34)CC2)cc1	/	?	/	?	3.7%	-19.0%
Cc1cc(-c2csc(NC(=O)c3ccc(=O)n(C)n3)n2)c(C)n1CC1CCCO1 (centres undefined)	-6.5	?	50.1µM*	-10.6%	4.4%	-0.9%
Clc1ccccc1-c1nnc2sc(-c3ccc4c(c3)OCO4)nn12	5.8	1.78µM*	10µM*	-17.2%	-7.1%	2.3%
O=C(NCc1ccccc1)c1ccc(CSc2nc3cccnc3n2Cc2ccccc2F)cc1	/	3.55µM*	/	2.4%	-10.4%	-21.6%
CC(C)ON([C@@H](C(=O)NO)C(C)C)S(=O)(=O)c1ccc(-c2ccccc2)cc1	/	0.0%[59 µM]	/	/	/	/
CCCN(C(=O)c1cccc(-n2cccc2)c1)c1c(N)n(Cc2ccccc2)c(=O)[nH]c1=O	/	44.7µM*	/	/	/	/
O=C(CSc1nnc(CNC(=O)c2c(F)cccc2F)o1)Nc1ccc2c(c1)OCCO2	0.4	/	1.3%	/	/	/
CC(=O)C1(O)Cc2c(O)c3c(c(O)c2C(OC2CC(N)C(O)C(C)O2)C1)C(=O)c1c(O)cccc1C3=O (centres undefined)	/	?	-21.8%	/	/	/
c1ccc2oc(-c3csc(NCC4CCCO4)n3)cc2c1 (centres undefined)	0.9	39.8µM*	-17.4%	?	2.9%	-25.8%
Cc1nc(SCc2ccc(OCCC(C)C)cc2)n[nH]1	-1.1	50.1µM*	6.0%	-3.4%	0.6%	-12.7%
Cc1ccc(OCC(=O)NCCCNC(=O)c2ccc(C)nc2)cc1	4.3	-1.2%[59 µM]	6.8%	/	/	/
Fc1ccc(CN2CCC(Cc3ccccc3)CC2)cc1F	-2.8	10µM*	-12.9%	/	/	/
SMILES	Coupling enz	G9a block	Sfp PPTase inh	Tau ThT inhib	Tau FP inhib	Tau fluor cs
O=c1[nH][nH]c(-c2ccccc2)c1C=Nc1ccc(F)cc1F	5.0	?	8.3%	-7.3%	-8.9%	-6.4%
COCc1cc(C)n(CC(=O)Nc2ccc(NC(C)=O)cc2)c(=O)c1C#N	/	-25.5%[59 µM]	/	1.8%	-10.2%	-1.0%
CNc1ccc(-c2nc3ccccc3s2)cc1	-8.6	/	?	/	/	/
Cc1ocnc1C(=O)Nc1ccc(Cl)cc1	-14.1	?	-6.8%	-9.2%	1.9%	-11.1%
Oc1ccc(Nc2nc(-c3ccc(O)cc3)cs2)cc1	2.7	?	6.3%	6.31µM*	2.1%	14.1µM*[quencher]
COc1ccccc1Nc1nc(NCCO)c2ccccc2n1	2.3	-36.6%	-2.4%	-6.2%	3.6%	0.4%
N#Cc1cc2c(nc1SCC(=O)Nc1nccs1)CCCCC2	0.0	6.8%[12.7 µM]	-3.1%	?	0.0%	-7.6%
CCOC(=O)c1cnc2ccc(OC)cc2c1NCCc1ccccc1	/	68.3%[59 µM]	/	?	3.7%	-13.1%
Cn1c(CNc2ccccc2)nc2ccccc21	1.6	-25.7%	7.3%	-12.7%	1.8%	-13.1%
CC1CCC/C(=C\Nc2ccc3c(c2)OCO3)C1=O (centres undefined)	-10.5	8.91µM*	?	?	-6.1%	-26.0%
CCOC(=O)C1CCN(C(=O)c2cc(COc3ccc(F)cc3F)on2)CC1	/	59.0%	0.9%	/	/	/
C/C=C/C1=CC2=CC(=O)C(C)(OC(=O)c3c(C)cc(O)cc3O)C(=O)C2=CO1 (centres undefined)	-0.4	/	-8.9%	?	-14.6%	-21.7%
CCN1C(=O)C2(C(C(=O)c3ccc(C)o3)=C(O)C(=O)N2CCCN2CCOCC2)c2ccccc21 (centres undefined)	-11.1	?	2.51µM*	0.1%	1.7%	6.7%
C=CCn1c(-c2c[nH]c3ccccc23)n[nH]c1=S	-2.2	3.98µM*	-16.9%	-5.5%	-4.1%	-5.4%
COc1ccc(C(=O)Nc2cc(C(C)=O)c(C)oc2=O)cc1	2.1	35.5µM*	?	?	?	-16.0%
O=C1NC(=O)c2cc(Nc3ccc(F)cc3)c(Nc3ccc(F)cc3)cc21	-4.6	14.1µM*	?	12.6µM*	-4.7%	14.1µM*[quencher]
Cc1cccc(N2CCN(C(=O)C3CCN(S(=O)(=O)c4ccc5c(c4)oc(=O)n5C)CC3)CC2)c1C	/	-20.1%[59 µM]	/	-6.7%	-10.9%	-15.5%
Cc1cc(=O)n2[nH]c(N)c(N=Nc3ccccc3)c2n1	0.7	-9.1%[59 µM]	30.2%	?	7.1%	-0.4%
O=C1OC(/C(=C\Nc2ccc(F)cc2F)[N+](=O)[O-])c2ccccc21 (centres undefined)	2.5	44.7µM*	?	?	?	-19.9%
COc1ccc(C=O)cc1CSc1ccccn1	0.3	/	-25.0%	-4.6%	1.1%	-6.3%
Cc1cccc2nc(-c3cccnc3)c(Nc3ccc(C(C)C)cc3)n12	/	?	/	-10.7%	8.2%	-20.0%

Bioassay records deposited in PubChem BioAssay by National Center for Advancing Translational Sciences (NCATS).
